Laboratory results reported in PubChem BioAssay.
Activity calls are given as the source filed them.

Experiments:
[1] = anti-His antibody binders, primary screen, artefact control for SMM control protein annotation, biochemical, small-molecule microarray, 635 nm fluorescence (AID 1128); settings: anti-His Alexa647 antibody binding, higher = more signal;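 also: score merges feature fluorescence with signal-to-noise for each printed compound spot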
[2] = system: Human papillomavirus type 1a E7 protein (residues 1-88); experiment: HPV1a E7 small-molecule binders, primary screen, biochemical, small-molecule microarray, residues 1-88, 635 nm (AID 1129); settings: small-molecule microarray binding, fluorescence 635 nm; higher = more signal
[3] = biological target: Focal adhesion kinase 1 (Homo sapiens) (UniProt Q05397); experiment: small-molecule microarray binders of FAK, primary screen, biochemical, 635/667 nm fluorescence, BSA, DTT (AID 1130); settings: PTK2 binding, 635 nm fluorescence, higher = more signal;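 also: composite of spot emission at 667 nm and signal to noise over triplicate slides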
Focal adhesion kinase 1 (Homo sapiens), sequence (Q05397 whole entry, looked up): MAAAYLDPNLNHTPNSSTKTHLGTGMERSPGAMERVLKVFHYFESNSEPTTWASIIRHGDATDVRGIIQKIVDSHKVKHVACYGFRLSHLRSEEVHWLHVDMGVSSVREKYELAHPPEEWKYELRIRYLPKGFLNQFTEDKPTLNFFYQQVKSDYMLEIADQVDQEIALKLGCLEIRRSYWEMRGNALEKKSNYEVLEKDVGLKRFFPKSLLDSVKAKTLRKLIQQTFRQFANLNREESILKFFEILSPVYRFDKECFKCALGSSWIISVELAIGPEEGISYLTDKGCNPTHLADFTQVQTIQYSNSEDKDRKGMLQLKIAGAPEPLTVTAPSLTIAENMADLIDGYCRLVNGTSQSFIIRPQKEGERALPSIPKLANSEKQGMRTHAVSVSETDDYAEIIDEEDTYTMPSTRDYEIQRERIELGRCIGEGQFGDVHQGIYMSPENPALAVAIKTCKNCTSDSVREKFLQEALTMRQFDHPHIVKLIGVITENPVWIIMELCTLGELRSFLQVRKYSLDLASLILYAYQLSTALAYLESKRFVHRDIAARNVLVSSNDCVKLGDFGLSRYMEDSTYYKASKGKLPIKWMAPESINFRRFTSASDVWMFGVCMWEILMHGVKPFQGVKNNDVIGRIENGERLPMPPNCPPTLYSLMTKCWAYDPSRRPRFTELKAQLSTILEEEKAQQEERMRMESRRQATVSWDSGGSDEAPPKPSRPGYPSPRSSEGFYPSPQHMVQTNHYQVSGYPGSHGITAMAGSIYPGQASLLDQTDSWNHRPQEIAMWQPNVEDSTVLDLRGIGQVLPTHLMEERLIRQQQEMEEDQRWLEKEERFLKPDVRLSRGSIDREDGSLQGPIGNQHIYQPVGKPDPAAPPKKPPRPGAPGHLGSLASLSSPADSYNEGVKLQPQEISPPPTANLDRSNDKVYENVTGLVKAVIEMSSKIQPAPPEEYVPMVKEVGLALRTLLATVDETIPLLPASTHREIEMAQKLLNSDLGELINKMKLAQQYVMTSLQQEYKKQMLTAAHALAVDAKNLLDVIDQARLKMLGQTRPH

[4] = system: Fibrinogen (Alexa647-labelled); experiment: fibrinogen binders on compound microarrays, profiling panel, artefact control for SMM control-protein annotation, biochemical, small-molecule microarray, 635/667 nm fluorescence (AID 1131); settings: fibrinogen-A647 binding fluorescence, higher = more signal;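 also: z-score merges 667 nm fluorescence with per-spot signal-to-noise over triplicate slides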
[5] = biological target: Follistatin (Homo sapiens) (UniProt P19883); experiment: follistatin binders on small-molecule microarrays, primary screen, biochemical, small-molecule microarray, 635/667 nm fluorescence (AID 1132); settings: FST binding, 635 nm fluorescence, higher = more signal
Follistatin (Homo sapiens), sequence (P19883 whole entry, looked up): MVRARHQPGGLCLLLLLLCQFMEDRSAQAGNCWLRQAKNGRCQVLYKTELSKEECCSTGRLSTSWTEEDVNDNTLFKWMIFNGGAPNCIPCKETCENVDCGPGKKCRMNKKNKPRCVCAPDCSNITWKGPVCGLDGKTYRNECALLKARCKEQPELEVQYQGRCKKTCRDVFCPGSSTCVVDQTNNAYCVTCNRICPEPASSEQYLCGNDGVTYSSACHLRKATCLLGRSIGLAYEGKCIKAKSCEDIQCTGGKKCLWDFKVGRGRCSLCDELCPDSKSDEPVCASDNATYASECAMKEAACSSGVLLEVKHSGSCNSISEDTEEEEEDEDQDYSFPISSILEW

[6] = biological target: Fibroblast growth factor 2 (Homo sapiens) (UniProt P09038); experiment: FGF2 binders on small-molecule microarrays, primary screen, biochemical, small-molecule microarray, 635/667 nm fluorescence (AID 1133); settings: small-molecule microarray binding, FGF2, fluorescence 635/667; higher = more signal
Fibroblast growth factor 2 (Homo sapiens), sequence (P09038 whole entry, looked up): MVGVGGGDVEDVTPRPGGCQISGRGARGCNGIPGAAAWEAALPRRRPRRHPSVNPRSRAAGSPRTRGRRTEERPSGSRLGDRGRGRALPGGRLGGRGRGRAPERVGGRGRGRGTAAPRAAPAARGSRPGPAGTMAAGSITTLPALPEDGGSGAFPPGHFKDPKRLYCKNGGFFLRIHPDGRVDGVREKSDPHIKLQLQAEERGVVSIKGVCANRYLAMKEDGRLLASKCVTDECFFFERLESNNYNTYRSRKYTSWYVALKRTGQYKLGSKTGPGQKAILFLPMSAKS

[7] = mitochondrial membrane potential change in A549 cells, profiling panel, cell-based, JC-1 fluorescence, basal, 24 h, 100 nL (AID 1138); settings: higher = more signal;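 also: A549 lung adenocarcinoma cells under basal conditions with no added stimulus; test concentration not given here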
[8] = system: Lefty1; experiment: Lefty1 binders on small-molecule microarrays, primary screen, biochemical, small-molecule microarray, 635/667 nm fluorescence (AID 1139); settings: small-molecule microarray binding, fluorescence 635/667; higher = more signal
[9] = system: wheat germ agglutinin (Triticum aestivum), Alexa647-labelled; experiment: wheat germ agglutinin binders on compound microarrays, profiling panel, artefact control for SMM control-protein annotation, biochemical, small-molecule microarray, 635/667 nm fluorescence (AID 1140); settings: WGA-A647 binding, 635 nm fluorescence, higher = more signal;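 also: score merges 667 nm feature emission with signal to noise over triplicate slides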
[10] = biological target: Luciferin 4-monooxygenase (Photinus pyralis) (UniProt P08659); experiment: firefly luciferase enzyme inhibitors, primary screen, biochemical, luminescence, purified enzyme, 2006 set (AID 1141); settings: SteadyGlo luminescence, 30 min, higher = more signal, called active from +8 up or from −8 down;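 also: cell-free assay with purified firefly luciferase at 100 ng per well in PBS; test concentration not given here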
Luciferin 4-monooxygenase (Photinus pyralis), sequence (P08659 whole entry, looked up): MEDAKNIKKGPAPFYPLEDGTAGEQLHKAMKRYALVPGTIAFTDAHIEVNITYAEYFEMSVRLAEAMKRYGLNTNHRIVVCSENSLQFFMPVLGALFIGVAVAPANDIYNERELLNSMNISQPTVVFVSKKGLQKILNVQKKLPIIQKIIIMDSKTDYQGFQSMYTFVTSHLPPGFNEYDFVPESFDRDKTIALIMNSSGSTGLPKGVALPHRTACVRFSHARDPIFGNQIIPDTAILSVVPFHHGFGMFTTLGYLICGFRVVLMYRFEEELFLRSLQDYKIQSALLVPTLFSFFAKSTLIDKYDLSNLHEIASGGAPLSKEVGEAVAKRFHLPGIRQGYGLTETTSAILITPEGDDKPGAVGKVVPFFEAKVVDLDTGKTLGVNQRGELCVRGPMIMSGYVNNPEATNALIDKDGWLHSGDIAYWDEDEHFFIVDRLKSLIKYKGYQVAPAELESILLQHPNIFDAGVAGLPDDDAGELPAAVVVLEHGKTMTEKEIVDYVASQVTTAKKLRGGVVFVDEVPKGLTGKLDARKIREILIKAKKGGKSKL

SMILES	composite z-score [1]	composite z-score [2]	composite z-score [3]	composite z-score [4]	composite z-score [5]	composite z-score [6]	z-score [7]	composite z-score [8]	composite z-score [9]	z-score [10]
C=CCC(OC(C)=O)[C@@H]1[C@@H](N(Cc2ccc(-c3cccc(C(F)(F)F)c3)o2)C(=O)c2ccc(C)cc2)c2cc(OCCCO)ccc2N1C(=O)Cc1ccc(OC)cc1 (stereo not given in full)	-0.139	-0.269	-0.542	-0.366	1.02	-0.289	1.36	0.189	0.0232	0.147 (inactive)
O=C(CS)NCCCCCNC(=O)[C@@H]1C[C@@H]2C(=O)N[C@@H](Cc3ccccc3)C(=O)N2[C@@H]1c1cccc(OCCO)c1	0.768	1.24	0.334	0.284	1.39	1.6	0.296	0.4	0.288	-1.97 (inactive)
CO[C@H]1O[C@H](CO)[C@@H](OC(=O)CCc2ccccc2)[C@H](OC(=O)c2cc3ccccc3[nH]2)[C@H]1OC(=O)c1cc2ccccc2[nH]1	1.37	1.01	0.332	0.824	1.26	1.31	-0.201	0.845	0.726	-0.105 (inactive)
C=C(COC)/C(=C/C[C@@H](OC(C)=O)c1ccc(CO)o1)c1cc(C(=O)OC)ccc1OC	0.291	0.091	-0.198	-0.341	0.758	-0.314	0.173	0.933	-0.188	-1.53 (inactive)
COCCOC(=O)N1C(=O)[C@@]2(c3cc(C#CC4(O)CCCCCC4)ccc31)[C@H](c1ccc(OCCO)cc1)N1[C@H](c3ccccc3)[C@H](c3ccccc3)OC(=O)[C@H]1[C@@H]2C(=O)Nc1nc2ccccc2s1	1.08	1.13	0.2	0.688	1.27	1.65	-2.33	1.38	0.708	-2.55 (inactive)
[N-]=[N+]=Nc1ccccc1C[C@]1(C(=O)O)N=C(c2ccc(OCCCO)cc2)O[C@H]1c1ccccc1N=[N+]=[N-]	1.45	1.21	0.507	0.986	0.945	0.0923	0.64	-0.676	1.25	-5.36 (inactive)
C[C@]1(C(=O)NCC(F)(F)F)c2ccccc2C(=O)N(Cc2ccccc2)[C@H]1c1ccc(CO)cc1	1.09	-0.634	-0.712	-1.32	-0.684	-1.02	-0.0626	-1.25	-0.68	0.857 (inactive)
CCCC=C(CCC)[C@@H](NC(=O)CCc1ccccc1)c1ccc(C(F)(F)F)cc1	0.608	1.16	0.398	0.973	0.809	0.94	3.02	0.17	0.71	1.31 (inactive)
COC(=O)C1N=C(c2ccc(OCCCO)cc2)N(c2ccccc2)O1 (stereo not given)	1.91	1.15	-0.0976	0.992	1.33	1.76	1.8	0.156	1.29	-7.36 (inactive)
COC(=O)C1=CC(CCCO)=CC(c2ccc(CN3CCCC3)cc2)N(Cc2cc3c(cc2Br)OCO3)C=C1C(=O)OC (stereo not given)	0.676	1.22	0.473	1.02	1.2	0.918	0.0526	0.514	1	0.197 (inactive)
NC(=O)[C@@H]1[C@H]2C(=O)O[C@H](c3ccccc3)[C@H](c3ccccc3)N2[C@H](c2ccc(OCCO)cc2)[C@@]12C(=O)Nc1ccc(C#CCCO)cc12	2.24	0.988	0.215	0.639	0.89	0.396	-0.399	-0.143	0.659	-2.01 (inactive)
CC(C)[Si]1(C(C)C)OCc2cc(-c3ccc(-c4ccc(Cl)c(Cl)c4)o3)nc(CCc3ccccc3)c21	-1.14	-0.122	0.164	-0.0058	-0.0289	-0.11	1.4	0.0028	0.0809	-2.45 (inactive)
COc1ccc(C(O)C2C=CC3C(=O)N(c4ccccc4)C(=O)C3N2Nc2ccccc2F)cc1 (stereo not given)	2.35	1.18	0.616	0.918	0.244	-0.276	-0.652	-0.2	0.265	1.31 (inactive)
CCOC(=O)C1=CCC(c2ccccc2)N(S(=O)(=O)c2ccc([N+](=O)[O-])cc2)C1 (stereo not given)	0.927	1.12	0.2	-0.773	0.0227	-0.169	0.0562	-0.111	0.599	0.864 (inactive)
COc1ccc([Si](C)(C)[C@H]2[C@H](CCO)O[C@@]3(C(=O)N(Cc4ccc(N5C(=O)c6ccccc6Oc6ccccc65)cc4)c4ccccc43)[C@@H]2C)cc1	-0.486	-0.76	-0.266	0.348	-1.14	-0.968	1.26	-0.865	0.0124	-0.652 (inactive)
[N-]=[N+]=NCc1ccccc1[C@@H]1OC(c2ccc(OCCCO)cc2)=N[C@]1(Cc1ccccc1N=[N+]=[N-])C(=O)N1CCCCC1	1.97	1.24	0.182	0.816	0.845	0.483	0.909	0.082	0.756	-1.61 (inactive)
CCOC(=O)C[C@H]1[C@H](OC(=O)c2ccc(C(=O)c3ccccc3)cc2)[C@@H](NC(=O)CC(C)C)c2cc(OCCCO)ccc2N1C(=O)Cc1ccc(OC)cc1	0.201	0.766	0.721	0.286	0.264	0.194	0.911	-0.215	0.675	-0.563 (inactive)
